According to PubChem BioAssay (Tox21):
Where “and” joins values, the source holds several entries; their conditions need not be identical. Equal values may be shown once. Inconclusive results are not listed. Where a call stands in place of a potency, no number is given. Some compounds were tested as several samples or in several runs, with calls that do not always agree. Calls of active or inactive are those of the source. Unless noted, the call rests on the fitted dose curve; in most records, active means well fitted curve in the direction sought with a large enough effect in the repeat runs; inconclusive means weak or mixed curves; inactive means no such curve, though single readings can be large; an effect the other way counts as inactive or inconclusive.

Assays:
[1] = A CellTox Green Cytotoxicity Assay to monitor cytotoxicity in HepG2 cells - 8 hour (AID 1224890); further: nearly all actives have a fitted effect of over 45% in size; further: potency means the concentration at half of the fitted maximal effect
In short: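 Nonlytic assay: viable cells exclude the dye, so fluorescence scales with cell death. HepG2 at 600 cells/well, compounds added after 5 h, signal read across 40 h.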

[2] = qHTS assay to identify small molecule antagonists of the estrogen receptor alpha (ER-alpha) signaling pathway using the BG1 cell line in the presence of 0.1 nM 17-beta-estradiol - cell viability counter screen (AID 1259241); further: nearly all actives have a fitted effect of over 40% in size; further: potency means the concentration at half of the fitted maximal effect
In short: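 In this screen, hormone-deprived VM7Luc4E2 cells were seeded at 4,000 per well, dosed with compound and 0.1 nM estradiol final, and incubated 22 hr at 37C and 5% CO2; fluorogenic live-cell protease signal reported viability.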

[3] = target: Androgen receptor (Homo sapiens) (UniProt P10275); test: qHTS assay to identify small molecule antagonists of the androgen receptor (AR) signaling pathway using the MDA cell line in the presence of 0.5 nM R1881 (AID 1259243); further: nearly all actives have a fitted effect of over 50% in size
Androgen receptor (Homo sapiens), sequence (P10275 whole entry, looked up): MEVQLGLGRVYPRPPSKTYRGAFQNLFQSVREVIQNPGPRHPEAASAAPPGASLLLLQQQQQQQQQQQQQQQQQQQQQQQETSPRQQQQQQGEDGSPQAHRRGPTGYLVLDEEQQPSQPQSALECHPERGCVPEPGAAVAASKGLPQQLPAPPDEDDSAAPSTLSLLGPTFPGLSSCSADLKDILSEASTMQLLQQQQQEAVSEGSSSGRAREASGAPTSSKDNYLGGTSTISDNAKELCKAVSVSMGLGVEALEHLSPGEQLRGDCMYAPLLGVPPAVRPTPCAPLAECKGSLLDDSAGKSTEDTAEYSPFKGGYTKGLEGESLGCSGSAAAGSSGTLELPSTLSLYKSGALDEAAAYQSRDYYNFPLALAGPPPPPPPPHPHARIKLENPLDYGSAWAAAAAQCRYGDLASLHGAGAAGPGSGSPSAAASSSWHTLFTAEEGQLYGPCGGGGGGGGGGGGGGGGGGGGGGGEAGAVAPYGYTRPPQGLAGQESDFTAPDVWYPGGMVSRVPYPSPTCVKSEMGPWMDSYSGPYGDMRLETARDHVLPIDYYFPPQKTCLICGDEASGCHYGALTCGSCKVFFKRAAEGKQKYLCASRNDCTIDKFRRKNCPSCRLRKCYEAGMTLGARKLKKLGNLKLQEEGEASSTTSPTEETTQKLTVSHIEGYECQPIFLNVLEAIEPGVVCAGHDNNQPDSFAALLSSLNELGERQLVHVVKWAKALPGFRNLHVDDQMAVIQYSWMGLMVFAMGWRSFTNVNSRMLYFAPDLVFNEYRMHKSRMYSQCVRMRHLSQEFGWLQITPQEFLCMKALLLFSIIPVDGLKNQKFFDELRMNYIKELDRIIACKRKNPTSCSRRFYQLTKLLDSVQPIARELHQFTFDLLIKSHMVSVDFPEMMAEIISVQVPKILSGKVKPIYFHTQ
In short: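 We exposed MDA-kb2 cells to compounds under 0.5 nM R1881 stimulation for 16 hr at 37C and quantified MMTV-driven luciferase by luminescence.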

[4] = qHTS assay to identify small molecule agonists of the sonic hedgehog signaling (Shh) pathway - cell viability counter screen (AID 1259366); further: nearly all actives have a fitted effect of over 50% in size; further: potency means the concentration at half of the fitted maximal effect
In short: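 In quantitative high-throughput format, 3T3 Gli1-Luc cells were exposed to compounds for 24hr and multiplexed for viability using CellTiter-Fluor, incubated 1hr at 37C before the fluorescence read.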

[5] = qHTS assay to identify small molecule antagonists of the sonic hedgehog signaling (Shh) pathway - cell viability counter screen (AID 1259367); further: nearly all actives have a fitted effect of over 55% in size; further: potency means the concentration at half of the fitted maximal effect
In short: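 Cells: 3T3 Gli1-Luc, 2,000/well, 4 hr pre-incubation. Compounds in DMSO, then conditioned medium. Incubation 24 hr, 37C, 5% CO2. CellTiter-Fluor at 23 hr, 1 hr, fluorescence.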

[6] = qHTS assay to identify small molecule agonists of the sonic hedgehog signaling (Shh) pathway (AID 1259368; calls by dose curve;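 further: NIH/3T3-derived 3T3Gli1-Luc cells carrying a stable Gli1-driven firefly luciferase reporter; series mostly up to about 92 µM; nearly all actives have a fitted effect of over 15% in size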)
In short: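 Mouse fibroblast (NIH/3T3) reporter cells with stably integrated Gli1-Luc were treated 24 hr with compound; firefly luciferase luminescence served as the read-out.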

[7] = target: Estrogen receptor beta (Homo sapiens) (UniProt Q92731); test: qHTS assay to identify small molecule agonists of the estrogen receptor beta (ER-beta) signaling pathway (AID 1259377; active means well fitted activation curve with a large enough effect in the signal ratio in the repeat runs, not every such curve was filed as active; the % refers to the signal ratio)
Estrogen receptor beta (Homo sapiens), sequence (Q92731 whole entry, looked up): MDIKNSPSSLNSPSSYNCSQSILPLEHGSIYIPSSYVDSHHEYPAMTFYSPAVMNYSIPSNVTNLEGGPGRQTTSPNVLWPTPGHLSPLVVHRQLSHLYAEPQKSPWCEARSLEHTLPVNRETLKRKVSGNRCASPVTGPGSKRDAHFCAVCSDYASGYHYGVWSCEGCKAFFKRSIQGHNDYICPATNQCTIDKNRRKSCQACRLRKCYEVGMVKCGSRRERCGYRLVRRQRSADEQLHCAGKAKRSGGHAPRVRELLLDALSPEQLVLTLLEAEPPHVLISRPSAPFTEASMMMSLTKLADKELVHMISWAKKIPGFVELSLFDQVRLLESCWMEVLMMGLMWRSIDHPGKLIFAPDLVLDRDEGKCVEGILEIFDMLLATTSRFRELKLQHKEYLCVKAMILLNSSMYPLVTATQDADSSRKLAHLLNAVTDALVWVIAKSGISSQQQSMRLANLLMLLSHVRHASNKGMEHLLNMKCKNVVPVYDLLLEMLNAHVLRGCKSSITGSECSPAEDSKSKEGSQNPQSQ
In short: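 Reporter cells (HEK293T, ER-beta-UAS-bla) receive compounds or DMSO after a 6 hr pre-incubation. They then incubate 16 hr at 37C/5% CO2, and fluorescence from LiveBLAzer B/G substrate is measured after 2 hours at room temperature.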

[8] = target: Estrogen receptor beta (Homo sapiens) (UniProt Q92731); test: qHTS assay to identify small molecule antagonists of the estrogen receptor beta (ER-beta) signaling pathway (AID 1259378; active means well fitted inhibition curve with a large enough effect in the signal ratio in the repeat runs, not every such curve was filed as active; the % refers to the signal ratio)
In short: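 Antagonist mode: compounds added to beta-lactamase reporter HEK293T ER-beta-UAS cells stimulated with E2 (1nM final), 16 hr at 37C. LiveBLAzer B/G FRET substrate, 2 hours room temperature, fluorescence read-out.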

[9] = qHTS assay to identify small molecule agonists of the androgen receptor (AR) signaling pathway in the presence of an antagonist - cell viability counter screen (AID 1259379); further: nearly all actives have a fitted effect of over 25% in size; further: potency means the concentration at half of the fitted maximal effect
In short: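 A CellTiter-Fluor read-out measured viability of MDA-kb2 reporter cells (MMTV promoter with AR and GR response elements). Treatment: nilutamide 3.0uM final with compounds at 15 concentrations, 16 hr, 37C, 0% CO2.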

[10] = qHTS assay to identify small molecule agonists of the estrogen receptor beta (ER-beta) signaling pathway - cell viability counter screen (AID 1259380); further: nearly all actives have a fitted effect of over 30% in size; further: potency means the concentration at half of the fitted maximal effect
In short: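 Cells used were ER-beta-UAS-bla HEK293T in medium with 2% charcoal-stripped FBS. They were treated for 16 hr at 37C. Viability came from CellTiter-Glo luminescence.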

[11] = target: Androgen receptor (Homo sapiens) (UniProt P10275); test: qHTS assay to identify small molecule agonists of the androgen receptor (AR) signaling pathway in the presence of an antagonist (AID 1259381; calls by dose curve; further: nearly all actives have a fitted effect of over 15% in size)
In short: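 Using human MDA-kb2 cells with an MMTV promoter–luciferase construct (AR and GR response elements), agonist activity is scored under 3.0uM nilutamide (final) co-treatment; 16hr incubation, 37C, luminescence readout via ONE-Glo.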

[12] = qHTS assay to identify small molecule antagonists of the estrogen receptor beta (ER-beta) signaling pathway - cell viability counter screen (AID 1259382); further: nearly all actives have a fitted effect of over 55% in size; further: potency means the concentration at half of the fitted maximal effect
In short: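 Agonist-stimulated (1nM E2) ER-beta-UAS-bla HEK293T cells are incubated with library compounds for 16 hr at 37C. Cell viability is then assessed in the reporter-assay wells by adding CellTiter-Glo and reading luminescence after 30 min.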

[13] = target: Estrogen receptor (Homo sapiens) (UniProt P03372); test: qHTS assay to identify small molecule agonists of the estrogen receptor alpha (ER-alpha) signaling pathway in the presence of an antagonist (AID 1259383; calls by dose curve; further: nearly all actives have a fitted effect of over 15% in size; further: potency means the concentration at half of the fitted maximal effect; on activation: top concentration of the series differs between compounds)
Estrogen receptor (Homo sapiens), sequence (P03372 whole entry, looked up): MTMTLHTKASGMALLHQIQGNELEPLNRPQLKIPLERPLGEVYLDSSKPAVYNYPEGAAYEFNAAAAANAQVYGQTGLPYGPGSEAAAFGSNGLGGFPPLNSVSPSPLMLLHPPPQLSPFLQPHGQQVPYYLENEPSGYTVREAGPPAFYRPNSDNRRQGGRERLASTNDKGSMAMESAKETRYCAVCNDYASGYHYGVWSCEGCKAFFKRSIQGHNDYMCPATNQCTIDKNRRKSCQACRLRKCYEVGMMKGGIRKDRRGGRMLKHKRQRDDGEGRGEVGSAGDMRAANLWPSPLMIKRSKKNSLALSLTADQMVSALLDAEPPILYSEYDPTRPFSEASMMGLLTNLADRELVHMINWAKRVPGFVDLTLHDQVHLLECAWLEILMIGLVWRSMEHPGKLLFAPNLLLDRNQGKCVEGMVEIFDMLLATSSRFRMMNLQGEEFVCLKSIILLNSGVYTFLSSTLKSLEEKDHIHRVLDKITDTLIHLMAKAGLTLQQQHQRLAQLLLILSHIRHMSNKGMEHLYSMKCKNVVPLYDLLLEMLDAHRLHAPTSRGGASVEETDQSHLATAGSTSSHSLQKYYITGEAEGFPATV
In short: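 Using VM7Luc4E2 cells seeded 24hr before treatment, antagonist ICI-182,780 (10.0nM final) was added, followed by compounds at 15 concentrations. Plates incubated 22hr; ONE-Glo luminescence quantified reporter activity.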

[14] = qHTS assay to identify small molecule antagonists of the androgen receptor (AR) signaling pathway using the MDA cell line in the presence of 0.5 nM R1881 - cell viability counter screen (AID 1259242); further: nearly all actives have a fitted effect of over 45% in size
In short: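 R1881 at 0.5 nM final stimulated MDA-kb2 cells during 16 hr compound treatment at 37C. Cytotoxicity read: CellTiter-Fluor fluorescence after 30 min.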

[15] = qHTS assay to identify small molecule HDAC inhibitors (AID 1259364); further: potency means the concentration at half of the fitted maximal effect;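 further: wild-type HCT-116 cells with endogenous class I/II HDAC activity; nearly all actives have a fitted effect of over 45% in size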
In short: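 Relative class I and II HDAC activity is taken from the luminogenic signal in HCT-116 cells, with compound exposure 2 hr and reagent development 30 min at room temperature.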

[16] = qHTS assay to identify small molecule HDAC inhibitors - cell viability counter screen (AID 1259365); further: series mostly up to about 92 µM; nearly all actives have a fitted effect of over 50% in size
In short: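 Measured quantity is CellTiter-Glo luminescence from wild-type HCT-116 cells after compound incubation of 2hr at 37C, 5% CO2; reagent developed 30min at room temperature.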

[17] = qHTS assay to identify small molecule agonists or antagonists of the thyroid stimulating hormone receptor (TSHR) signaling pathway - wild type cell line counter screen (AID 1259384; calls by dose curve)
In short: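 Counter screen in untransfected Hek293: compounds (15-point titration, triplicate) plus phosphodiesterase inhibitor Ro20-1724 added after 18 h plating; 30 min RT. Intracellular cAMP via competitive d2/cryptate immunoassay, 1 h incubation.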

[18] = target: Estrogen receptor (Homo sapiens) (UniProt P03372); test: qHTS assay to identify small molecule antagonists of the estrogen receptor alpha (ER-alpha) signaling pathway using the BG1 cell line in the presence of 0.1 nM 17-beta-estradiol (AID 1259244); further: nearly all actives have a fitted effect of over 50% in size
In short: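 VM7Luc4E2; 4xERE-luciferase; 0.1 nM E2 final; 22 h co-incubation, 37C; ONE-Glo luminescence after 30 min at room temperature.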

[19] = qHTS assay to identify small molecule phospholipidosis (PLD) inducers (AID 1259344; active means well fitted curve in the direction sought with a large enough effect; an effect the other way counts as inactive or inconclusive)
In short: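 Phospholipidosis is scored by imaging LipidTOX-stained pits in HepG2 cells exposed to compound for 24 h at 37 C; pit counts and integrated intensities per well and per cell serve as outputs.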

[20] = qHTS assay to identify small molecule antagonists of the sonic hedgehog signaling (Shh) pathway (AID 1259369; calls by dose curve; further: nearly all actives have a fitted effect of over 45% in size)
In short: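 Conditioned medium drives Shh signalling in 3T3Gli1-Luc cells; compounds in DMSO co-applied, 24hr at 37 C, then luciferase luminescence.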

O=[N+]([O-])c1cc(N(CCO)CCO)ccc1NCCO
Potency [1]: inactive | Potency [2]: 34.4 µM (active) | outcome [3]: inactive | Potency [4]: inactive | Potency [5]: inactive | outcome [6]: inactive | Potency [7]: inactive | Potency [8]: inactive | Potency [9]: 54.4 µM (active) and 30.6 µM (active) | Potency [10]: inactive | Potency [11]: inactive | Potency [12]: inactive | Potency [13]: inactive

CCCCC(CC)COC(C)=O (stereo unspecified)
Potency [1]: inactive | Potency [2]: inactive | Potency [14]: inactive | Potency [15]: inactive | outcome [16]: inactive | Potency [4]: inactive | Potency [5]: inactive | outcome [6]: inactive | Potency [7]: inactive | Potency [8]: inactive | Potency [9]: inactive | Potency [10]: inactive | Potency [12]: inactive | outcome [17]: inactive

ClC1=C(Cl)C(Cl)(Cl)C(Cl)=C1Cl
Potency [1]: inactive | Potency [2]: inactive | Potency [14]: inactive | Potency [18]: inactive | Potency [15]: inactive | outcome [16]: inactive | Potency [4]: inactive | Potency [5]: inactive | outcome [6]: inactive | Potency [7]: inactive | Potency [8]: inactive | Potency [9]: 43.3 µM (active) | Potency [10]: inactive | Potency [12]: inactive | Potency [13]: inactive | outcome [17]: inactive

Oc1ccc(OCc2ccccc2)cc1
Potency [1]: inactive | Potency [2]: inactive | Potency [18]: inactive | outcome [19]: inactive | Potency [15]: 6.71 µM (active) and inactive | outcome [16]: inactive | Potency [4]: inactive | Potency [5]: inactive | outcome [6]: inactive | Potency [20]: inactive | Potency [7]: inactive | Potency [8]: inactive | Potency [9]: inactive | Potency [10]: inactive | Potency [11]: inactive | Potency [12]: inactive | Potency [13]: 15 µM (active) and inactive | outcome [17]: inactive

CC1=C(CC(=O)O)c2cc(F)ccc2/C1=C\c1ccc(S(C)=O)cc1 (stereo unspecified)
Potency [1]: inactive | Potency [2]: inactive | Potency [14]: inactive | outcome [19]: inactive | Potency [15]: inactive | outcome [16]: inactive | Potency [4]: inactive | Potency [5]: inactive | outcome [6]: inactive | Potency [20]: inactive | Potency [7]: inactive | Potency [8]: inactive | Potency [9]: inactive | Potency [10]: inactive | Potency [12]: inactive | outcome [17]: inactive

CCCCCCCCC
Potency [1]: inactive | Potency [2]: inactive | Potency [14]: inactive | Potency [18]: inactive | Potency [15]: inactive | outcome [16]: inactive | Potency [4]: inactive | Potency [5]: inactive | outcome [6]: inactive | Potency [7]: inactive | Potency [8]: inactive | Potency [9]: inactive | Potency [10]: inactive | Potency [12]: inactive | Potency [13]: inactive | outcome [17]: inactive

CCCCCCCCCCCCN
Potency [1]: inactive and 24.5 µM (active) | Potency [2]: inactive | Potency [14]: inactive | Potency [15]: inactive | outcome [16]: inactive | Potency [4]: 27.3 µM (active) and inactive | Potency [5]: inactive | outcome [6]: inactive | Potency [20]: inactive | Potency [9]: inactive | Potency [10]: inactive and 30.6 µM (active) | Potency [12]: 54.5 µM (active) and inactive | outcome [17]: inactive

CCCCCCCCCCC=CC1CC(=O)OC1=O (stereo unspecified)
Potency [1]: inactive | Potency [2]: inactive | Potency [14]: inactive | Potency [15]: inactive | outcome [16]: inactive | Potency [4]: inactive | Potency [5]: inactive | outcome [6]: inactive | Potency [20]: inactive | Potency [9]: inactive | Potency [10]: inactive | Potency [12]: inactive | outcome [17]: inactive

C=C(C)C(=O)OCCCCCCCCCCCC
Potency [1]: inactive | Potency [2]: inactive | Potency [14]: inactive | Potency [18]: inactive | Potency [15]: inactive | outcome [16]: inactive | Potency [4]: inactive | Potency [5]: inactive | outcome [6]: inactive | Potency [7]: inactive | Potency [8]: inactive | Potency [9]: inactive | Potency [10]: inactive | Potency [12]: inactive | Potency [13]: inactive | outcome [17]: inactive

Clc1ccc(Cl)c(Cl)c1Cl
Potency [1]: inactive | Potency [2]: inactive | Potency [14]: inactive | Potency [15]: inactive | outcome [16]: inactive | Potency [4]: inactive | Potency [5]: inactive | outcome [6]: inactive | Potency [20]: inactive | Potency [7]: inactive | Potency [8]: inactive | Potency [9]: inactive | Potency [10]: inactive | Potency [12]: inactive | outcome [17]: inactive

CC1CC(OC(=O)c2ccccc2O)CC(C)(C)C1 (stereo unspecified)
Potency [1]: inactive | Potency [2]: inactive | Potency [14]: inactive | outcome [19]: inactive | Potency [15]: inactive | outcome [16]: inactive | Potency [4]: inactive | Potency [5]: 60.5 µM (active) and inactive | outcome [6]: inactive | Potency [9]: inactive | Potency [10]: inactive | Potency [12]: inactive | outcome [17]: inactive

Cc1cc(Cc2ccc(N)c(C)c2)ccc1N
Potency [1]: inactive | Potency [2]: inactive | Potency [14]: inactive | Potency [15]: inactive | outcome [16]: inactive | Potency [4]: inactive | Potency [5]: inactive | outcome [6]: inactive | Potency [20]: inactive | Potency [7]: inactive | Potency [8]: inactive | Potency [9]: inactive | Potency [12]: inactive
